The values below are quoted from earlier work in PubChem BioAssay AID977610.

A word on the Ki: it is the equilibrium dissociation constant of an inhibitor or competing ligand from its target.

Out of some 3,600 compounds screened, about 3,600 (100%) were called active. No cut-off is given here; in the data, nearly all actives have Ki up to about 18000 µM. So high a share suggests a set chosen from earlier hits. This is one part of the list. Numbered stars: 1 amine (or outer) side, 2 acyl side, 3 side chain; on linkers, the order of the positions; unused ones are H or OH. Starred links: 1 amine or outer side, 2 acyl side, 3 side chain; linkers in the order of their positions; H or OH if unused. Positions of bridges follow the written chain, without caps; N, C: chain ends. Bridge positions count the residues as written; N and C are the ends. Where a SMILES comes first, the peptide text is derived from it. Square brackets hold non-standard residues; d marks the D form. Residues, ends and D or L forms follow the SMILES beside them. Peptide text beside a SMILES is read from it. [ ]: non-standard residue; d: D form. The star is where a group is joined. X2 = CC[C@H](C)[C@H](N[*:1])c1cnnn1[C@@H](C)C(=O)[*:2]; X1 = C(CS[*:2])CN(CCCS[*:3])[*:1]; Orn(CH(NH2)2) = NC(N)NCCC[C@H](N)C(=O)O; Cbz = O=C(OCc1ccccc1)*; Dap = NC[C@H](N)C(=O)O; Nlys = NCCCCNCC(=O)O

The series in a line: PubChem AID 977610. The following applies: PDB protein-ligand complexes, literature Ki.

`CCOC(=O)c1cc(C#N)c(N2CCC(C(=O)NS(=O)(=O)Cc3ccccc3)CC2)nc1C`: the inhibitory constant (Ki) (protein: P2Y12R, PDB entry 4ntj) is 0.0439 µM (active). On to `CC(C[P+](O)(O)O)C(=O)O` (configuration not stated), for which the Ki (protein: PHOSPHO-2-DEHYDRO-3-DEOXYHEPTONATE ALDOLASE DAH7PS, PDB entry 4uma) was 3.9 µM (active). As for `CC(C)C[C@H](NC(=O)OCc1ccccc1)C(=O)N[C@@H](Cc1ccccc1)C(=O)N[C@H](C=O)CCC(=O)N(C)C` (Cbz-Leu-Phe-Glu(NMe2)-aldehyde), where the note is “protein: Genome polyprotein, PDB entry 4imz”, the inhibition constant Ki is 0.12 µM (active).

As to `CC(C)C[C@H](NC(=O)[C@H](C)NC(=O)OCc1ccccc1)C(=O)N[C@@H](CCC(=O)N(C)C)C(=O)O` (Cbz-Ala-Leu-Glu(NMe2)-OH), for the setting “protein: Genome polyprotein, PDB entry 4inh”, the Ki is 0.56 µM (active). Turning to `CC(=O)NC[C@@H](C=O)NC(=O)[C@H](Cc1ccccc1)NC(=O)[C@H](CC(C)C)NC(=O)OCc1ccccc1` (Cbz-Leu-Phe-[Dap](Ac)-aldehyde), the Ki (protein: 3C-like protease, PDB entry 4imq) was 1.5 µM (active). For the compound `COc1cc([C@@H]2Nc3ccc(C(N)N)cc3[C@H]3c4ccccc4C[C@H]32)c(-c2ccc(C(=O)O)cc2)cc1O`, under “protein: Factor VII, PDB entry 4ish”, the Ki is 0.0019 µM (active). As to `CC(=O)N[C@H]1CNC[C@H](O)[C@@H](O)[C@@H]1O`, for the setting “protein: Beta-hexosaminidase 1, PDB entry 4mss”, the Ki is 0.4 µM (active). For `COc1cc2c(c(OC)c1OC)-c1ccc(OC)c(=O)cc1[C@@H](NC(C)=O)CC2`, for the setting “protein: Tubulin, PDB entry 4o2b”, the Ki is 1.8 µM (active). Take `NCCCC[C@@H]1NC(=O)[C@H](CCC(N)=O)NC(=O)[C@H](Cc2ccc(O)cc2)NC(=O)[C@@H](NC(=O)[C@H](Cc2cccc3ccccc23)NC(=O)[C@H](CCCNC(N)N)NC(=O)[C@@H](N)CCCNC(N)N)CSSC[C@@H](C(=O)N[C@@H](CCCNC(N)N)C(=O)NCC(=O)N2CCC[C@@H]2C(=O)O)NC(=O)[C@H](CCCNC(N)=O)NC(=O)[C@H](CCCNC(N)N)NC(=O)[C@H](Cc2ccc(O)cc2)NC(=O)[C@@H]2CCCN2C(=O)[C@H]2CCCN2C1=O`: under “protein: C-X-C chemokine receptor type 4, Lysozyme Chimera(CXCR4-3), PDB entry 3oe0”, the inhibition constant Ki is 0.0025 µM (active). Take `CC[C@H](C)[C@@H]1NC(=O)[C@H](C)n2cc(nn2)[C@@H]2CCCN2C(=O)[C@H]([C@@H](C)CC)NC(=O)[C@H](CO)NC(=O)[C@H](CCCCN)NC(=O)[C@H]([C@@H](C)O)NC(=O)[C@@H](NC(=O)[C@H](CCCNC(N)N)NC(=O)CN)CSSC[C@@H](C(=O)N[C@@H](Cc2ccccc2)C(=O)O)NC1=O` (H-G[Orn(CH(NH2)2)]CTKSI[X1]ICF-OH; disulfide 3-10): the inhibition constant (Ki) (protein: bovine CATIONIC TRYPSIN, PDB entry 4abi) is 0.0063 µM (active). `CC[C@H](C)[C@@H]1NC(=O)[C@@H]2CCCN2C(=O)[C@@H]2CCCN2C(=O)[C@H]([C@@H](C)CC)NC(=O)[C@H](CO)NC(=O)CN(CCCCN)C(=O)[C@H]([C@@H](C)O)NC(=O)[C@@H](NC(=O)[C@H](CCCNC(N)N)NC(=O)CN)CSSC[C@@H](C(=O)N[C@@H](Cc2ccccc2)C(=O)O)NC1=O` (H-G[Orn(CH(NH2)2)]CT[Nlys]SIPPICF-OH; disulfide 3-11): the Ki (protein: Cationic trypsin, PDB entry 4hgc) is 0.0001 µM (active). With `CC[C@H](C)[C@@H]1NC(=O)[C@@H]2CCCN2C(=O)[C@@H]2CCCN2C(=O)[C@H]([C@@H](C)CC)NC(=O)[C@H](CO)NC(=O)[C@H](CCCCN)NC(=O)[C@H]([C@@H](C)O)NC(=O)[C@@H]2CSSC[C@H](NC1=O)C(=O)N[C@@H](Cc1ccccc1)C(=O)N1CCC[C@H]1C(=O)N[C@@H](CC(=O)O)C(=O)NCC(=O)N[C@@H](CCCNC(N)N)C(=O)N2`, the Ki (protein: bovine ?-trypsin, PDB entry 1sfi) was 0.0001 µM (active). As for `CC[C@H](C)[C@@H]1NC(=O)[C@@H]2CCCN2C(=O)[C@H](C)n2nncc2[C@H]([C@@H](C)CC)NC(=O)[C@H](CO)NC(=O)[C@H](CCCCN)NC(=O)[C@H]([C@@H](C)O)NC(=O)[C@@H](NC(=O)[C@@H](N)CCCNC(N)N)CSSC[C@@H](C(=O)N[C@@H](Cc2ccccc2)C(=O)O)NC1=O` (H-[Orn(CH(NH2)2)]CTKS[X2]PICF-OH; disulfide 2-9), the inhibition constant (Ki) (protein: bovine CATIONIC TRYPSIN, PDB entry 4abj) is 0.034 µM (active). As to `NC(=O)[C@H](CCC(=O)O)NC(=O)[C@H](CCC(=O)O)NC(=O)[C@H](Cc1cc(-c2ccccc2)no1)C[P+](O)(O)c1ccc(Br)cc1`, where the note is “protein: Macrophage metalloelastase (F171D mutation), PDB entry 4gr3”, the inhibition constant Ki was 0.0155 µM (active). On to `NC(=O)[C@H](CCC(=O)O)NC(=O)[C@H](CCC(=O)O)NC(=O)[C@H](Cc1cc(-c2ccc(-c3cccc(Cl)c3)cc2)no1)C[P+](O)(O)c1ccc(Br)cc1`, for which the inhibitory constant (Ki) (protein: Macrophage metalloelastase (F171D mutation), PDB entry 4gql) was 0.00026 µM (active). Consider `OC[C@@]1(F)OC[C@H](O)[C@@H](O)[C@@H]1O`, for which the Ki (protein: ALPHA-1,4-GLUCAN LYASE ISOZYME 1, PDB entry 4amx) is 6500 µM (active). In the case of `OC[C@]1(F)OC[C@H](O)[C@@H](O)[C@@H]1O`, the Ki (protein: ALPHA-1,4-GLUCAN LYASE ISOZYME 1, PDB entry 4amw) is 28300 µM (active). Take `NC1NN=C(S(N)(=O)=O)S1` (configuration not stated): under “protein: human carbonic anhydrase II, PDB entry 2hnc”, the Ki was 0.06 µM (active). With `C[C@@H]1C[C@H]2[C@@H]3CCC4=CC(=O)C=C[C@]4(C)[C@@]3(Cl)[C@@H](O)C[C@]2(C)[C@@]1(OC(=O)c1ccco1)C(O)CCl` (some centres not stated), the inhibition constant Ki (protein: Glucocorticoid receptor GR LBD, PDB entry 4p6w) is 0.0007 µM (active). Consider `Nc1[nH]c(N)c2ccccc12`, for which the inhibition constant (Ki) (protein: PDE10A2, PDB entry 4llj) is 380 µM (active). As to `CCCNC(=O)CN[C@@H](C(=O)N1CC[C@H]1C(=O)NCc1ccc(C(N)N)cc1)C1CCCCC1`, where the note is “protein: THROMBIN, PDB entry 4bak”, the Ki is 0.00122 µM (active).

For `CCNC(=O)CN[C@@H](C(=O)N1CC[C@H]1C(=O)NCc1ccc(C(N)N)cc1)C1CCCCC1`, the Ki (protein: THROMBIN, PDB entry 4baq) was 0.00098 µM (active).

Turning to `CNC(=O)CN[C@@H](C(=O)N1CC[C@H]1C(=O)NCc1ccc(C(N)N)cc1)C1CCCCC1`, the Ki (protein: THROMBIN, PDB entry 4ban) is 0.00243 µM (active). As for `CC[C@H](C)[C@H](NC(C)=O)C(=O)N[C@@H](Cc1ccc(O)cc1)C(=O)N[C@@H](Cc1ccc(O)cc1)[P+](O)(O)O`, the inhibition constant (Ki) (protein: Human angiotenisn converting enzyme N-domain, PDB entry 4bzs) is 0.075 µM (active). On to `O=C(N[C@@H](Cc1ccccc1)[P+](O)(O)C[C@H](Cc1cc(-c2ccccc2)no1)C(=O)N[C@@H](Cc1ccc(O)cc1)C(=O)O)OCc1ccccc1`, for which the inhibition constant (Ki) (protein: ANGIOTENSIN-CONVERTING ENZYME, PDB entry 4ca8) was 0.21 µM (active). On to `O=C(N[C@@H](Cc1ccccc1)[P+](O)(O)C[C@@H](Cc1cc(-c2ccccc2)no1)C(=O)N[C@@H](Cc1ccc(O)cc1)C(=O)O)OCc1ccccc1`, for which the Ki by setting is: (protein: ANGIOTENSIN-CONVERTING ENZYME N-DOMAIN, PDB entry 4ca6) 0.18 µM (active); (protein: ANGIOTENSIN-CONVERTING ENZYME, PDB entry 4ca5) 0.00041 µM (active); (protein: ANGIOTENSIN-CONVERTING ENZYME, PDB entry 4ca7) 0.044 µM (active). Regarding `CC(C)C[C@H](NC(=O)[C@@H]1CSSC[C@H]2C[C@H](NC(=O)CN)C(=O)N[C@@H](C)C(=O)N[C@@H](CC(C)C)C(=O)NCC(=O)N[C@@H](CCCN=C(N)N)C(=O)NCC(=O)N[C@@H](CSS2)C(=O)N[C@@H](CCC(=O)O)C(=O)N[C@@H](CC(N)=O)C(=O)N[C@@H](Cc2cnc[nH]2)C(=O)N[C@@H](CCCN=C(N)N)C(=O)N1)C(N)=O`, for the setting “protein: Urokinase-type plasminogen activator, PDB entry 4os5”, the inhibition constant Ki was 23.7 µM (active).

As to `CC(C)C[C@H](NC(=O)[C@@H]1CSS[C@@H]2CSSC[C@H](NC(=O)CNC(=O)[C@H](CCCN=C(N)N)NC(=O)CNC(=O)[C@H](CC(C)C)NC(=O)[C@H](C)NC(=O)[C@@H](NC(=O)CN)C2)C(=O)N[C@@H](CCC(=O)O)C(=O)N[C@@H](CC(N)=O)C(=O)N[C@@H](Cc2cnc[nH]2)C(=O)N[C@@H](CCCN=C(N)N)C(=O)N1)C(N)=O`, the inhibition constant Ki (protein: Urokinase-type plasminogen activator, PDB entry 4os1) was 2.5 µM (active). As for `CC(C)C[C@H](NC(=O)[C@@H]1CSS[C@H]2CSSC[C@H](NC(=O)CNC(=O)[C@H](CCCN=C(N)N)NC(=O)CNC(=O)[C@H](CC(C)C)NC(=O)[C@H](C)NC(=O)[C@@H](NC(=O)CN)C2)C(=O)N[C@@H](CCC(=O)O)C(=O)N[C@@H](CC(N)=O)C(=O)N[C@@H](Cc2cnc[nH]2)C(=O)N[C@@H](CCCN=C(N)N)C(=O)N1)C(N)=O`, the Ki (protein: Urokinase-type plasminogen activator, PDB entry 4os4) is 13.6 µM (active). As to `CC(C)C[C@H](NC(=O)[C@@H]1CSSCCCN2CCCSSC[C@H](NC(=O)CNC(=O)[C@H](CCCN=C(N)N)NC(=O)CNC(=O)[C@H](CC(C)C)NC(=O)[C@H](C)NC(=O)[C@@H](NC(=O)CN)CC2=O)C(=O)N[C@@H](CCC(=O)O)C(=O)N[C@@H](CC(N)=O)C(=O)N[C@@H](Cc2cnc[nH]2)C(=O)N[C@@H](CCCN=C(N)N)C(=O)N1)C(N)=O` (H-GDALGRGCENHRCL-NH2; linker 2-8-13 via X1), the Ki (protein: Urokinase-type plasminogen activator, PDB entry 4os7) is 24 µM (active).
